TRHR agonist = agonists of human TRH receptor; TRHR cells, calcium flux fluo-8, FDSS agonist mode; P34981; AID 493084; 0.18% of 360,000 active; activation, % at 2 µM; note: 0% is about no effect
Target sequence (P34981 whole entry, looked up): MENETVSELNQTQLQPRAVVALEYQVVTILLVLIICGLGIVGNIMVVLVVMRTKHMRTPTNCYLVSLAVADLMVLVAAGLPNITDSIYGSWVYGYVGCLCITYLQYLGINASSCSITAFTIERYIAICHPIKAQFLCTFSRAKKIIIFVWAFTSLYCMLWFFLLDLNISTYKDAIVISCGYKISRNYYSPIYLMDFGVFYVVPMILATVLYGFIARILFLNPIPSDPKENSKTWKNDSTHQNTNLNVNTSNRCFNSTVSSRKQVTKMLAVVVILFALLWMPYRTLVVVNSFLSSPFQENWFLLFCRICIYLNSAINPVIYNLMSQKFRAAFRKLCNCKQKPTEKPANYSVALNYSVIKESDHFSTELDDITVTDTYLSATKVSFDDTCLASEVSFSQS
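TRHR-expressing cells loaded with fluo-8 calcium dye; 23 nL library compound pin-transferred, kinetic FDSS fluorescence (Ex 480/Em 530) recorded about 180 s for agonist-induced calcium release, before a 10 nM TRH EC20 addition for potentiator mode.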
D1 PAM = human D1 dopamine receptor positive modulation | P21728 | HEK293 TREx D1 cells, calcium flux, dopamine EC20 potentiation | potentiation, % at 10 µM | 0.036% of 360,000 active | AID 504651; in the data active = potentiation above about 30%; note: 0% is about no effect
TRHR enhancer = allosterically enhances the human TRH receptor; 0.66% of 360,000 active; AID 493056; enhancement, % at 2 µM; TRHR cells, fluo-8 calcium fluorescence, EC20 TRH enhancement; P34981; in the data active = enhancement above about 30%; note: 0% is about no effect
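TRHR-expressing cells loaded with fluo-8 calcium dye were read kinetically (ex 480/em 530) during compound addition, then stimulated with an EC20 of TRH (10 nM final). Enhancement of the Gq-mediated intracellular calcium response was scored.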
D1 antagonist = human D1 dopamine receptor antagonism | P21728 | HEK293 TREx D1 cells, calcium flux, dopamine EC80; hits give low values | activity change, negative = inhibition, % at 10 µM | 3.2% of 360,000 active; in the data active = activity change below about -30%; note: % is set by controls: 0 for no effect and ±100 for the full control effect
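Tetracycline-induced HEK293 T-REx cells with force-coupled D1 receptor were loaded with a no-wash calcium dye. Compound was added after a 10 s baseline and read kinetically for 180 s; EC80 dopamine was then added and calcium flux followed another 180 s.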
D1 agonist = human D1 receptor agonism; P21728; HEK293 T-REx D1 cells, calcium flux, agonist mode; activation, % at 2 µM; 1% of 360,000 active; AID 504660; note: 0% is about no effect
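Agonism was scored from calcium flux recorded over 180 s (1 read/s) after pintool compound addition, following a 10-cycle baseline. Cells were inducible force-coupled HEK293 TREx D1, plated overnight at 30 C and loaded with no-wash calcium dye.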
Active calls of the source: *. Hits are enriched below; roughly 4.7% of the tested compounds scored in any of these assays. Cut-off read from the data, not from the text of the source, unless noted: active = activation above about 30%; inactive = the rest.

Results for COc1ccc(C)cc1S(=O)(=O)NCC(c1ccco1)N1CCc2ccccc2C1 (centres undefined) ?
TRHR agonist: 0; D1 PAM: -10; TRHR enhancer: 3; D1 antagonist: -17; D1 agonist: 3

Results for CCOC(=O)c1ccc(NC(=O)Cn2cc3c(n2)CCC(C)C3)cc1 (centres undefined) ?
TRHR agonist: 0; D1 PAM: -3; TRHR enhancer: 2; D1 antagonist: -30*; D1 agonist: -2

Results for CCC(C)NC(=O)C1CCC(CNS(=O)(=O)c2ccc3c(c2)N(C(C)=O)CCO3)CC1 (centres undefined) ?
TRHR agonist: 0; D1 PAM: -6; TRHR enhancer: 1; D1 antagonist: 5; D1 agonist: 1

What do the screens show for `Cc1ccc(C)c(N2CCN(C(=O)C(Cc3ccccc3)n3cccc3)CC2)c1` (centres undefined)?
TRHR agonist: 0; TRHR enhancer: -3; D1 antagonist: -53*; D1 agonist: 6

How did Cc1nc2nc(SCc3c(F)cccc3Cl)nn2c(C)c1Cc1ccccc1 do in these assays?
TRHR agonist: 2; D1 PAM: -2; TRHR enhancer: -4; D1 antagonist: 14; D1 agonist: -1

How did COCc1ccc(CN2CCC(CO)(CC3CCCCO3)CC2)o1 (centres undefined) do in these assays?
TRHR agonist: 1; D1 PAM: -6; TRHR enhancer: 8; D1 antagonist: -40*; D1 agonist: 1

What do the screens show for `CCOc1cc(CNC2CCCC2)c(Cl)cc1OCC(=O)Nc1ccccc1`?
TRHR agonist: 2; D1 PAM: -5; TRHR enhancer: 1; D1 antagonist: -5; D1 agonist: 12

What do the screens show for `O=c1c2cc(N3CCOCC3)ccc2[nH]c(=S)n1CCCN1CCN(c2ccccc2F)CC1`?
TRHR agonist: 0; D1 PAM: -7; TRHR enhancer: 2; D1 antagonist: -71*; D1 agonist: 3

How did CSc1ccccc1NC(=O)c1csc(C)c1 do in these assays?
TRHR agonist: -1; D1 PAM: 2; TRHR enhancer: 0; D1 antagonist: 4; D1 agonist: 4

What do the screens show for `Cc1ccsc1CN(C(=O)c1ccc(Br)cc1)C1CCS(=O)(=O)C1` (centres undefined)?
TRHR agonist: -1; D1 PAM: 4; TRHR enhancer: -5; D1 antagonist: -9; D1 agonist: -2

What do the screens show for `O=C(N/N=C/c1coc2ccccc2c1=O)c1ccccc1`?
TRHR agonist: 0; D1 PAM: -7; TRHR enhancer: -1; D1 antagonist: -44*; D1 agonist: 1

Results for C[C@@H]1C[C@@H]2OC(=O)[C@]3(C)[C@H]2[C@@H](OC3(C)O)[C@]2(C)C(=O)C=C[C@H]12 (some centres undefined) ?
TRHR agonist: -1; D1 PAM: -6; TRHR enhancer: 0; D1 antagonist: -37*; D1 agonist: 5

What do the screens show for `O=C(Cn1cc(C(F)(F)F)ccc1=O)N1CCN(S(=O)(=O)c2ccccc2)CC1`?
TRHR agonist: -1; D1 PAM: 0; TRHR enhancer: 40*; D1 antagonist: -4; D1 agonist: 1

What do the screens show for `CC1=C(C(=O)Nc2ccccc2C)C(c2sccc2C)n2ncnc2N1` (centres undefined)?
TRHR agonist: 0; D1 PAM: -1; TRHR enhancer: -1; D1 antagonist: -9; D1 agonist: 1

How did CCCCn1c(=O)cc(N2CCOCC2)[nH]c1=O do in these assays?
TRHR agonist: 0; D1 PAM: -7; TRHR enhancer: -8; D1 antagonist: -46*; D1 agonist: 3

Results for CCOc1cccc(C(=O)NC(=S)Nc2ccc(N3CCN(CC)CC3)cc2)c1 ?
TRHR agonist: 0; D1 PAM: -13; TRHR enhancer: 1; D1 antagonist: -44*; D1 agonist: 19

How did CCOC(=O)Cc1csc(NC(=O)CSc2ncnc3c2cnn3-c2ccccc2Cl)n1 do in these assays?
TRHR agonist: 0; D1 PAM: -6; TRHR enhancer: -1; D1 antagonist: -78*; D1 agonist: 11

What do the screens show for `COc1ccc(CCNC(=O)c2nc(SCc3ccccc3F)ncc2Cl)cc1OC`?
TRHR agonist: 4; D1 PAM: 3; TRHR enhancer: -3; D1 antagonist: -3; D1 agonist: 33*
